Assay results from PubChem BioAssay (Tox21).
Values joined by “and” are separate entries in the source; they are usually repeats but may differ in a detail not shown here. Equal values may be shown once. Records with an inconclusive call do not appear. A call without a number means that no potency is given here. Active and inactive are the calls of the source. Calls come from the whole dose curve; as a rule, active = well fitted cell-killing curve with a large enough effect in the repeat runs; inconclusive = weak or mixed curves, or effect the other way; inactive = flat fitted curve, though single readings scatter.

Experiments:
[1] = cAMP Responsive Elements (CRE) small molecule antagonists, cell-based qHTS assay: qHTS cell viability counter screen (AID 2060913); note: nearly all actives have a fitted effect of over 40% in size
Procedure, shortened: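 Viability of NKH477-stimulated (0.25 uM final) CRE-bla HEK293T cells is measured by CellTiter-Glo luminescence following 3 hrs compound exposure at 37 C.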

[2] = cAMP Responsive Elements (CRE) small molecule agonists, cell-based qHTS assay: qHTS cell viability counter screen (AID 2060914); note: nearly all actives have a fitted effect of over 50% in size
Procedure, shortened: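 Cytotoxicity was measured as ATP luminescence (CellTiter-Glo, 30 min at room temperature) in the same wells as the CRE-bla FRET read-out. HEK293T CRE-bla cells had 3 h compound exposure at 37C/5% CO2.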
Potency is the fitted concentration of half-maximal effect.

Row | SMILES | Potency [1] | Potency [2]
1 | Cn1cnc2c(F)c(Nc3ccc(Br)cc3Cl)c(C(=O)NOCCO)cc21 | inactive | inactive
2 | COc1cc(C(C)(C)C)c(O)c(C(C)(C)C)c1 | inactive | inactive
3 | CCOc1c(N2CCOCC2)cnn(C)c1=O | inactive | inactive
4 | O=C(O)CCCC[P+](c1ccccc1)(c1ccccc1)c1ccccc1 | inactive | inactive
5 | C=C(C)[C@H]1CC=C(C)C(=O)C1 | inactive | inactive
6 | CC(C)Nc1cccnc1N1CCN(C(=O)c2cc3cc(NS(C)(=O)=O)ccc3[nH]2)CC1 | inactive | inactive
7 | CCCC(=O)C(=O)O | inactive | inactive
8 | Nc1ccc(O)c(N)c1 | inactive | inactive
9 | CCCOC(C(=O)OC1CCN(C)CC1)(c1ccccc1)c1ccccc1 | inactive | inactive
10 | O=[N+]([O-])c1ccccc1Nc1ccccc1 | inactive | inactive
11 | CCN1CC(CCN2CCOCC2)C(c2ccccc2)(c2ccccc2)C1=O (centres undefined) | inactive | inactive
12 | Cc1[nH]c(=O)c(C#N)cc1-c1ccc2nccn2c1 | inactive | inactive
13 | Cc1nccn1CC1CCc2c(c3ccccc3n2C)C1=O (centres undefined) | inactive | inactive
14 | O=C(O)Cc1cc(I)c(Oc2ccc(O)c(I)c2)c(I)c1 | inactive | inactive
15 | CSSc1ccoc1C | inactive | inactive
16 | CC(C=O)c1ccccc1 (centres undefined) | inactive | inactive
17 | Oc1ccccc1 | inactive | inactive
18 | O=C(COc1ccc(Cl)cc1)N1CCN(Cc2ccc3c(c2)OCO3)CC1 | inactive | inactive
19 | CC(C)n1c(/C=C/[C@@H](O)C[C@@H](O)CC(=O)O)c(-c2ccc(F)cc2)c2ccccc21 | inactive | inactive
20 | O=NO | inactive | inactive
21 | CCCCOC(=O)CC | inactive | inactive
22 | CC1(C)NC(=O)NC1=O | inactive | inactive
23 | Cc1cc2c(cc1S(N)(=O)=O)S(=O)(=O)CCC2 | inactive | inactive
24 | CCCN(C1CCN(C(=O)C2CCNCC2)CC1)[C@@H]1CCc2ccc(OC)cc2C1 | inactive | inactive
25 | CC(C)NCC(O)COc1ccc(COCCOC(C)C)cc1 (centres undefined) | inactive | inactive
26 | NS(=O)(=O)c1cc2c(cc1Cl)CN(C1CCCCC1)C2=O | inactive | inactive

Row | SMILES | Potency [1] | Potency [2]
27 | N#C[C@@H]1C[C@@H]2C[C@@H]2N1C(=O)[C@@H](N)C12CC3CC(CC(O)(C3)C1)C2 | inactive | inactive
28 | NS(=O)(=O)Cc1noc2ccccc12 | inactive | inactive
29 | CCC(Cc1ccccc1)(C(=O)c1ccc(N2CCOCC2)cc1)N(C)C (centres undefined) | inactive | inactive
30 | CCOC(=O)OC(C)OC1=C(C(=O)Nc2ccccn2)N(C)S(=O)(=O)c2ccccc21 (centres undefined) | inactive | inactive
31 | CCCCC(CC)(CO)CO | inactive | inactive
32 | CN1CCCC(n2nc(Cc3ccc(Cl)cc3)c3ccccc3c2=O)CC1 (centres undefined) | inactive | inactive
33 | CC(C)c1ccccc1O | inactive | inactive
34 | CCc1ccc(O)c(OC)c1 | inactive | inactive
35 | Nc1cnn([C@@H]2O[C@H](CO)[C@@H](O)[C@H]2O)c(=O)n1 | inactive | 0.97 µM (active)
36 | CCOC(=O)CCCCCCCCC(=O)OCC | inactive | inactive
37 | CC(C)=CCC[C@@](C)(O)[C@H]1CC=C(C)CC1 | inactive | inactive
38 | CN(C)CCCN1c2ccccc2Sc2ccc(C(F)(F)F)cc21 | inactive | inactive
39 | C=C(C)CCCC | inactive | inactive
40 | N#CCC(=O)O | inactive | inactive
41 | CC(=O)[C@H]1CC[C@H]2[C@@H]3CCC4=CC(=O)CC[C@]4(C)[C@H]3CC[C@]12C | 60.8 µM (active) and 61.1 µM (active) | inactive
42 | COc1cc2c(cc1OC)-c1cc3ccc(OC)c(OC)c3c[n+]1CC2 | inactive | inactive
43 | c1ccc2c(c1)c1cccc3ccc4cccc2c4c31 | inactive | inactive
44 | CC(C)(CO)[C@@H](O)C(=O)NCCCO | inactive | inactive
45 | COC(C)(C)CCO | inactive | inactive
46 | CC(C)=CCC[C@H](C)CCO | inactive | inactive
47 | C[Si]1(C)O[Si](C)(C)O[Si](C)(C)O[Si](C)(C)O[Si](C)(C)O1 | inactive | inactive
48 | Cn1c(=O)c2c(ncn2CC2OCCO2)n(C)c1=O | inactive | inactive
49 | CC(C)[C@@H]1CC[C@@H](C)C[C@H]1O | inactive | inactive
50 | C=CCN1CCc2nc(N)sc2CC1 | inactive | inactive
51 | CCCCNC(=O)NS(=O)(=O)c1ccc(N)cc1 | inactive | inactive
52 | CC1=C(C(=O)O)N2C(=O)[C@@H](NC(=O)[C@H](N)c3ccc(O)cc3)[C@H]2SC1 | inactive | inactive
